3 compounds from PubChem BioAssay AID651598 (Sanford-Burnham Center for Chemical Genomics, 2012) can be followed below.

Where “and” joins values, the source holds several entries; their conditions need not be identical. Identical values can stand only once.

In the assay the target is Apelin receptor (Homo sapiens) (UniProt P35414). Put plainly: apelin receptor (APJ) antagonists, SAR follow-up, counter-screen for CXCR6 antagonist project, cell-based, beta-arrestin, DiscoveRx, panel, CHO-K1 (AID 651598). To be noted: CHO-K1 PathHunter beta-arrestin luminescence, antagonist mode; run 6, at 80 µM (top of the series). (In general: The purpose of a counterscreen is to sort out artefacts and off-target activity.)
Sequence of Apelin receptor (Homo sapiens) (P35414 whole entry, looked up): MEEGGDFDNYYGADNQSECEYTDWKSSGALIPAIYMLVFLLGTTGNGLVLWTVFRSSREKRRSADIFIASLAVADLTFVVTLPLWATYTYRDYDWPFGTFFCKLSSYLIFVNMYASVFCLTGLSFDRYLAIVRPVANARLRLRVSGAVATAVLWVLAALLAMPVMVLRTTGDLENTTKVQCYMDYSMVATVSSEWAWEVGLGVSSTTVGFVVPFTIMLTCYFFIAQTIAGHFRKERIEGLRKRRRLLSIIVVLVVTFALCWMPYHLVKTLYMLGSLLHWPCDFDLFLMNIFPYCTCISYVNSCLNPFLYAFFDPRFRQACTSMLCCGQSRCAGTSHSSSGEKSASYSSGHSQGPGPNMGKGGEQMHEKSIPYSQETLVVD
As for `COc1cc(C(=O)NC2CC3CCCC(C2)N3CC(=O)Nc2ccccc2)cc(OC)c1OC` (stereo not drawn), the inhibition (usually the drop in the measured response relative to a control, in per cent) is 9.24% and -4.02% and 20.6%.
As to `COc1cc(C(=O)NC2CCN(CC(=O)Nc3ccccc3)CC2)cc(OC)c1OC`, the inhibition was -2.93%.
The figure for `COc1cc(C(=O)NC2CC3CCC(C2)N3CC(=O)Nc2ccccc2)cc(OC)c1OC` (stereo not drawn) is 10.4% and -17.1%.
